Screens (PubChem BioAssay)
NIH3T3 tox = cytotoxic compounds in NIH 3T3 cells. NIH 3T3 viability, CellTiter-Glo ATP luminescence, 48-72 h. Potency, µM (series often up to 96.7 µM), for the others: at the highest dose activity change, negative = cytotoxicity, usual class: inhibitors. 94,000 compounds, 4.3% hits; also: nearly all actives have a fitted effect of over 55% in size
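Viability of NIH 3T3 cells after 48 or 72 hr compound treatment at 37 °C was assessed by CellTiter-Glo, with luminescence imaged following a 10 min room-temperature step.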
FLuc inh = blocks purified firefly luciferase enzyme activity | purified P. pyralis luciferase, luminescence, biochemical | Potency, µM (highest dose often 115 µM), actives largely listed as inhibitors | 76,000 compounds, 2.5% hits | AID 1347043; also: nearly all actives have a fitted effect of over 65% in size
Target sequence (P08659 whole entry, looked up): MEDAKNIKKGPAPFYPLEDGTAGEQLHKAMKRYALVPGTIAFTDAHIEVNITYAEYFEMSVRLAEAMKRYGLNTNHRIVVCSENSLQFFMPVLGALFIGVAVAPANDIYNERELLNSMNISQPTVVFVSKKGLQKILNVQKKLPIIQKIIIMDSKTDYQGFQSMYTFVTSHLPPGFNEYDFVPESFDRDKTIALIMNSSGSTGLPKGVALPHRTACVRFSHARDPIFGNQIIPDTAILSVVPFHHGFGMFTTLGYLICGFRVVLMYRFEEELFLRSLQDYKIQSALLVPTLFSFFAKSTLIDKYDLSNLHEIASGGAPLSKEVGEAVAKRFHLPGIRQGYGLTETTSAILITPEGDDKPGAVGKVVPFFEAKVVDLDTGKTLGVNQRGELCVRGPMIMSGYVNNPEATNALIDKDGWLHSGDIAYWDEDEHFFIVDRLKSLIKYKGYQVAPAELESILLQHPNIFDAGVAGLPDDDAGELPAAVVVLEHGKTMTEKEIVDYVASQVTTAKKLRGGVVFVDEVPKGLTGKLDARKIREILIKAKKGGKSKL
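Luminescence read by CCD imaging after purified firefly luciferase (10nM final) was added to substrate buffer holding 10uM D-luciferin and 10uM ATP, pH 7.5, pre-dosed with compound.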
HEK cytotox = HEK 293 cell cytotoxicity. HEK 293 viability, ATP luminescence (CellTiter-Glo), 48-72 h. Potency, µM (doses to about 115 µM), inactives show at the highest dose activity change, negative = cytotoxicity, actives largely listed as inhibitors. 94,000 compounds, 6.6% hits. AID 1345083; also: nearly all actives have a fitted effect of over 60% in size
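Cytotoxicity was scored by loss of ATP-coupled luminescence (CellTiter-Glo) in HEK 293 cells. Compound treatment ran 48 or 72 hr at 37 degree Celsius, 5% CO2, 95% humidity.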
NPR1 antag = human Npr1 receptor antagonism | AID 1347048 | HEK293 hNpr1 GloSensor cGMP, ANP-stimulated luminescence | P16066 | Potency, µM (doses to about 46.3 µM), inactives show at the highest dose activity change, negative = inhibition, most hits filed as inhibitors | 76,000 compounds, 1.6% hits; calls by dose curve; also: nearly all actives have a fitted effect of over 60% in size
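HEK293 cells stably expressing human Npr1 and cGMP GloSensor pGS-40F, loaded 2 h with 2% GloSensor reagent, given compound 30 min at room temperature. Luminescence read before and 20 min after 0.1 nM hNppA.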
Numbers without * were called inactive; ! = not confirmed by another sample; [ ] = another dose, or the depositor's remark. A selection: hits, their analogues and other compounds. The true share with any hit is near 11%. Unless noted, calls follow the shape of the dose curve; as a rule, active = well fitted curve in the direction sought with a large enough effect; inconclusive = small, poorly fitted or top-dose-only effect, or another doubt; inactive = no such curve, though single readings can be large; an effect the other way counts as inactive or inconclusive. % is scaled to controls: 0 for no effect and ±100 for the full control effect; potency is read from the fitted curve at half-maximal effect.

What do the screens show for `COc1ccc(-c2[nH]nc3ncc(-c4cccc(F)c4)nc23)c(C)c1`?
NIH3T3 tox: inconclusive; FLuc inh: inactive; HEK cytotox: inconclusive; NPR1 antag: 1%[70.6 µM]

How did COc1ccc2[nH]cc(CCNC(=O)C3Cn4cccc4C(=O)N3Cc3cccnc3)c2c1 (stereo unspecified) do in these assays?
NIH3T3 tox: inconclusive; FLuc inh: inactive; HEK cytotox: 89µM*; NPR1 antag: -1%

Results for O=C1Nc2ccccc2C12CCN(S(=O)(=O)c1cccs1)C2 (stereo unspecified) ?
NIH3T3 tox: inconclusive; FLuc inh: inactive; HEK cytotox: 89µM*; NPR1 antag: -4%[70.6 µM]

How did CCc1cccc2c(C(CC(=O)N3CCCC3)c3ccc(Cl)c(Cl)c3)c[nH]c12 (stereo unspecified) do in these assays?
NIH3T3 tox: inconclusive; FLuc inh: inactive; HEK cytotox: 40µM*; NPR1 antag: 5%

What do the screens show for `COc1ccc(C(=O)N2CCCC(c3noc(COc4ccccc4)n3)C2)cn1` (stereo unspecified)?
NIH3T3 tox: -6%; FLuc inh: inactive; HEK cytotox: -11%; NPR1 antag: -6%

How did O=C([C@H]1CCCN1C(=O)c1ccc(F)cc1)N1CCC(N2CCOC2=O)CC1 do in these assays?
NIH3T3 tox: -13%; HEK cytotox: -4%

Results for CCOc1ccc(-c2nc(C3CC(=O)N(Cc4ccccc4OC)C3)no2)cc1 (stereo unspecified) ?
NIH3T3 tox: 22µM*; FLuc inh: inactive; HEK cytotox: 45µM*; NPR1 antag: -13%

Results for CN(Cc1ccccc1C(F)(F)F)C(=O)Nc1ccc(Cl)cc1 ?
NIH3T3 tox: 35µM*; FLuc inh: inactive; HEK cytotox: inconclusive; NPR1 antag: -19%[70.6 µM]

What do the screens show for `CCN(CC)C(=O)[C@@H]1CCCN1[C@H](Cc1ccccc1)C(=O)NC`?
NIH3T3 tox: inactive; FLuc inh: inactive; HEK cytotox: 3%[172 µM]; NPR1 antag: 4%[70.6 µM]

What do the screens show for `COc1cccc(-c2ccc(CN3CCCC(NC(=O)c4ccccc4F)C3)cc2)c1` (stereo unspecified)?
NIH3T3 tox: inconclusive; HEK cytotox: 40µM*

What do the screens show for `O=C(NCc1ccccc1F)c1ccc2c(c1)CN(Cc1ccncc1F)CCO2`?
NIH3T3 tox: inconclusive; HEK cytotox: 45µM*

Results for N#Cc1cccc(-c2c(C(=O)NCc3ccccc3F)nc3sccn23)c1 ?
NIH3T3 tox: -24%; HEK cytotox: -28%

How did COc1ccc(F)cc1-c1ccc(CN2CCCCC2C(=O)NC2CCC2)cc1 (stereo unspecified) do in these assays?
NIH3T3 tox: inconclusive; HEK cytotox: 35µM*

What do the screens show for `O=C(NCC(F)F)C1CCN(c2nc3ncccc3o2)CC1`?
NIH3T3 tox: inactive; HEK cytotox: 1%[172 µM]

What do the screens show for `COc1ccc2nc([C@H]3CCN(C(C)C)C3)[nH]c2c1`?
NIH3T3 tox: -26%[174 µM]; FLuc inh: 22µM*; HEK cytotox: -26%[230 µM]; NPR1 antag: inconclusive

What do the screens show for `FC(F)(F)c1ccc(CN2CCNc3cc(Nc4cccnc4)ncc3C2)cc1`?
NIH3T3 tox: inconclusive; FLuc inh: inactive; HEK cytotox: 32µM*; NPR1 antag: inconclusive

What do the screens show for `Cn1ncc2c(C(=O)NCc3ccc(Cl)cc3)cc(-c3cccc(F)c3)nc21`?
NIH3T3 tox: 32µM*; HEK cytotox: 40µM*

What do the screens show for `CCCCn1c(=O)c(C(=O)N2CCN([S+](=O)([O-])c3c(C)noc3C)CC2)nc2cccnc21`?
NIH3T3 tox: -23%; HEK cytotox: -24%

What do the screens show for `CC1=C[C@@H](CN2CCN(CCO)CC2)[C@H](C(C)C)C[C@H]1Cc1nnc(-c2ccccc2F)o1`?
NIH3T3 tox: inconclusive; FLuc inh: inactive; HEK cytotox: inconclusive; NPR1 antag: 1%

What do the screens show for `COc1cc2nc(Cl)nc(N3CC4CCC(C3)N4CC(F)(F)F)c2cc1OC`?
NIH3T3 tox: inconclusive; HEK cytotox: -11%

What do the screens show for `COc1ccc(-n2cc(CN3CCCN(C)CC3)c(-c3cccc(F)c3)n2)cc1`?
NIH3T3 tox: 45µM*; FLuc inh: inactive; HEK cytotox: inconclusive; NPR1 antag: -6%

How did O=C1c2cc(N3CCOCC3)nc(-c3ccc(CO)cc3)c2CN1Cc1ccccc1 do in these assays?
NIH3T3 tox: inconclusive; FLuc inh: inactive; HEK cytotox: -10%[172 µM]; NPR1 antag: 1%[70.6 µM]

What do the screens show for `O=C1CC(c2ccccc2)N(C(=O)CNC(=O)c2n[nH]c3ccccc23)CCCCCN1` (stereo unspecified)?
NIH3T3 tox: -7%; FLuc inh: 25µM*; HEK cytotox: -6%; NPR1 antag: 1%

Results for O=C(NCc1cccs1)c1nc2cccnc2n(C2CCCCC2)c1=O ?
NIH3T3 tox: -20%; HEK cytotox: 0%

What do the screens show for `O=C1CCCN1CCCN1C(=O)[C@H]2CN(Cc3ccccc3C(F)(F)F)C[C@H]2C1=O`?
NIH3T3 tox: -19%; FLuc inh: inactive; HEK cytotox: -22%; NPR1 antag: 2%

What do the screens show for `COCCNC(=O)[C@H]1C[C@H](Oc2ccccc2)CN1Cc1ccc(OC(F)(F)F)cc1`?
NIH3T3 tox: inconclusive; FLuc inh: inactive; HEK cytotox: inconclusive; NPR1 antag: 3%

What do the screens show for `Cc1cccc(-c2nc3ccc(C(=O)NCCc4ccccc4)cc3o2)n1`?
NIH3T3 tox: inconclusive; HEK cytotox: 100µM*

Results for COc1cccc(Nc2ncc(-c3ccccc3)c3c2OCC3)c1 ?
NIH3T3 tox: -28%[138 µM]; FLuc inh: 14µM*; HEK cytotox: inconclusive; NPR1 antag: inconclusive

What do the screens show for `CCC(C)NC(=O)C1CCCN1Cc1cccc(-c2ccc(C)c(Cl)c2)c1` (stereo unspecified)?
NIH3T3 tox: 35µM*; HEK cytotox: 22µM*

Results for Cc1cc(C)cc(-c2ccc(CN3CCCC(NC(=O)C(C)C)C3)cc2)c1 (stereo unspecified) ?
NIH3T3 tox: -22%; HEK cytotox: -35%

What do the screens show for `O[C@@H]1C[C@@H](c2nc(-c3ccc4c(c3)OCO4)no2)N(CC2CCCCC2)C1`?
NIH3T3 tox: 89µM*; FLuc inh: inconclusive; HEK cytotox: 89µM*; NPR1 antag: -5%[70.6 µM]

How did Cc1ccc(NC(=O)CN2C(=O)NC(c3ccc(Cl)cc3)C3=C2COC3=O)cc1Cl (stereo unspecified) do in these assays?
NIH3T3 tox: 28µM*; FLuc inh: inconclusive; HEK cytotox: 32µM*; NPR1 antag: inconclusive

What do the screens show for `COc1cccc(-c2ccc(CN3CCCC(N[S+](=O)([O-])c4c(C)noc4C)C3)cc2)c1` (stereo unspecified)?
NIH3T3 tox: 45µM*; HEK cytotox: inconclusive
